This is an account of results in the supplement of paper PMC10849652.

About 8,800 targets were measured; listed, in parts, are those with a hit and a random draw of the rest. About 0.5% of all pairs of compound and target were hits. A number with no mark means an inactive call.

Sequence of UniProt O15111 (O15111 whole entry, looked up): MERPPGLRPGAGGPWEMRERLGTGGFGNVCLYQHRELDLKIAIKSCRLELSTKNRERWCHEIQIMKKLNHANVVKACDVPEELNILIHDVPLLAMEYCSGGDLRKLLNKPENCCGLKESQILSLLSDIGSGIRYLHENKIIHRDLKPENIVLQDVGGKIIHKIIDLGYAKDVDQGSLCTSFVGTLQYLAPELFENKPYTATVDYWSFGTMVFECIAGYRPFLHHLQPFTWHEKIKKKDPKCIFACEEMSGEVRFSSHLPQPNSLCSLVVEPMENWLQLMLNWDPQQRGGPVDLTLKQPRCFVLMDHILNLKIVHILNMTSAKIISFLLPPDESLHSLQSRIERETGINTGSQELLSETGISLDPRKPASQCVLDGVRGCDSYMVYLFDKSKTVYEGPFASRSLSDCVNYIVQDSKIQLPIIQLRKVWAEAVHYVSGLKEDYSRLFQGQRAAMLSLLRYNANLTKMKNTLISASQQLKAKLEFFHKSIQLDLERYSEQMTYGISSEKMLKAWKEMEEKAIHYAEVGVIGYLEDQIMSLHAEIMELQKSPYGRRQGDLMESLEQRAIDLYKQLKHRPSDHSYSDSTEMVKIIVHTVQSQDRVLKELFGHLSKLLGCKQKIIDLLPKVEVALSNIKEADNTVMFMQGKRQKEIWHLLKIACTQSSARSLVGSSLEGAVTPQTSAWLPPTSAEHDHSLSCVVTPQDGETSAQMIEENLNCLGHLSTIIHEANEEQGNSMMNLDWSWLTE
Sequence of UniProt Q8WWK9 (Q8WWK9 whole entry, looked up): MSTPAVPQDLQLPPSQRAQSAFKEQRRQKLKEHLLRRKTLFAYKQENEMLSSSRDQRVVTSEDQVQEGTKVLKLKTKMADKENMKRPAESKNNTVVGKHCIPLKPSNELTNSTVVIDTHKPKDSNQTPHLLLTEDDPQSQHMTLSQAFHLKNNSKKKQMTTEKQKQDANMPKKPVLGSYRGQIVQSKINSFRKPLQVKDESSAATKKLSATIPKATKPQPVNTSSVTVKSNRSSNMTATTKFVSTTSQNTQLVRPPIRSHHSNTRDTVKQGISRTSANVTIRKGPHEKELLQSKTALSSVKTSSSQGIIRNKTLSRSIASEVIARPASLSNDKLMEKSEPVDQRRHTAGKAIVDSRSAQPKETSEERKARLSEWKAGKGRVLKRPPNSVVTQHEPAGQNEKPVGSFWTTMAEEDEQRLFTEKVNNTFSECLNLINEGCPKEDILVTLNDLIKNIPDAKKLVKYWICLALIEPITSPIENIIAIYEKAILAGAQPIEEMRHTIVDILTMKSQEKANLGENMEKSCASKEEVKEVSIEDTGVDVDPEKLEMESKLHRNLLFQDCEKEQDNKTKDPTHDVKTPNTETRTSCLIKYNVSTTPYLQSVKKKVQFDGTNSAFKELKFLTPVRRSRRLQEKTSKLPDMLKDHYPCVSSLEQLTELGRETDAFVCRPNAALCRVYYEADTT
Sequence of UniProt Q9NSV4 (Q9NSV4 whole entry, looked up): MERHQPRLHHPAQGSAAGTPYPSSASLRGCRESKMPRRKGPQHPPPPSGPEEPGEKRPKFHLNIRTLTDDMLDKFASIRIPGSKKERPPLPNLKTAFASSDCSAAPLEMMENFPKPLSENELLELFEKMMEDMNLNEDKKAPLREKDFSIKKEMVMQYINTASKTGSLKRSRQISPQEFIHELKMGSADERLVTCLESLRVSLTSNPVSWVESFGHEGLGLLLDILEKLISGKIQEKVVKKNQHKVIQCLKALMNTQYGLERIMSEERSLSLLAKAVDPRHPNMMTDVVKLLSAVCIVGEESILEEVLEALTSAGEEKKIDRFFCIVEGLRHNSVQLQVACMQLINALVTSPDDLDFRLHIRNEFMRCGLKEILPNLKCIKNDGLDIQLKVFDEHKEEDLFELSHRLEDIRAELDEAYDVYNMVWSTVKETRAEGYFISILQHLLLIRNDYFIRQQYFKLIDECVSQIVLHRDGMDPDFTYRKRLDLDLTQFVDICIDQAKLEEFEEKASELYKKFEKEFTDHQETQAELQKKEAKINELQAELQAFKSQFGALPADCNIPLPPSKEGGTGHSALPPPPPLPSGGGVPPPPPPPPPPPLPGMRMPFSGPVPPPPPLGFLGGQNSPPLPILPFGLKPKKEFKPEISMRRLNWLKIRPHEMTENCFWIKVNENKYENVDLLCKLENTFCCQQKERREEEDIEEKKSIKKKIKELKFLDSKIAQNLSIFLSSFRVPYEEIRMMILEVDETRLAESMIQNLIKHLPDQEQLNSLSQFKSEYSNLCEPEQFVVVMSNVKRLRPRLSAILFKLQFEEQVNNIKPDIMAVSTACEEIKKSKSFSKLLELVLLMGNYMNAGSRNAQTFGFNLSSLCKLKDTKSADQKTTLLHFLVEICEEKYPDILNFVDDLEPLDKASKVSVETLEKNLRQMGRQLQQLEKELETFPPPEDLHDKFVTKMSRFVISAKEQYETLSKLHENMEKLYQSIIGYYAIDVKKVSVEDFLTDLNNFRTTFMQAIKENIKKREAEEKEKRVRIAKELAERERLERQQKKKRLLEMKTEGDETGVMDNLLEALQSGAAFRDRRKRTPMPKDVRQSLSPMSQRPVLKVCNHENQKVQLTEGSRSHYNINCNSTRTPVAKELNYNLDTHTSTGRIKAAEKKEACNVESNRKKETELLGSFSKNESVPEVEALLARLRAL
Sequence of UniProt Q9UHD1 (Q9UHD1 whole entry, looked up): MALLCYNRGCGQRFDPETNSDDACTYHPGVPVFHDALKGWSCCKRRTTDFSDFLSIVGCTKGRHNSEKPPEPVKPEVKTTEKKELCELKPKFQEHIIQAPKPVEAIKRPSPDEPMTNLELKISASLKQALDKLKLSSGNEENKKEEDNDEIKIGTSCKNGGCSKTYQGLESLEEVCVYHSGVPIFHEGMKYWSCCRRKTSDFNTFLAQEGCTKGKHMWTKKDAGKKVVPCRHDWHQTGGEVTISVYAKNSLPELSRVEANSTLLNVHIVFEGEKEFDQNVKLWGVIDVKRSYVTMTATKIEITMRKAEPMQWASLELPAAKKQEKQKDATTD
Sequence of UniProt P31146 (P31146 whole entry, looked up): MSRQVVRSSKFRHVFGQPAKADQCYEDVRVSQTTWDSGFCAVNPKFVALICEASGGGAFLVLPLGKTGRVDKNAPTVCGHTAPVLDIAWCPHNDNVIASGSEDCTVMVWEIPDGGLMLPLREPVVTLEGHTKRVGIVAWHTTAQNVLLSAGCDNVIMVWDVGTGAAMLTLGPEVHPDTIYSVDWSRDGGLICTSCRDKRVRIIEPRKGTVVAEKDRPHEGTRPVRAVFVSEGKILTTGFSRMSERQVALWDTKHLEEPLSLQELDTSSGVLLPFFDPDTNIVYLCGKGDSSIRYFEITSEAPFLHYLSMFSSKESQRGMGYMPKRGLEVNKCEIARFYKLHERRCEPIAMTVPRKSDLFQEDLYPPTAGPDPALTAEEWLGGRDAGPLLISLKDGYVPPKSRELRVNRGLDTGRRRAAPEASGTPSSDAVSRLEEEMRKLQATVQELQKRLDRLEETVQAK
Sequence of UniProt P00374 (P00374 whole entry, looked up): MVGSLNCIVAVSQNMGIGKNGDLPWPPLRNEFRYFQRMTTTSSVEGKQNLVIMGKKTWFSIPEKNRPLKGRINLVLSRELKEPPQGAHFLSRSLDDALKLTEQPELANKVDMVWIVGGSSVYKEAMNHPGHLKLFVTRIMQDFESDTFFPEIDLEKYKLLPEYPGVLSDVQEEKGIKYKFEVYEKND
Sequence of UniProt Q14019 (Q14019 whole entry, looked up): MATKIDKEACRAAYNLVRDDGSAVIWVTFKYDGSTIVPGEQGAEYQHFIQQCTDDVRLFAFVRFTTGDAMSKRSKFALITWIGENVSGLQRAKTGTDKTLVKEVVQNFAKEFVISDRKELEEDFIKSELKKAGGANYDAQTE
Sequence of UniProt Q8TB03 (Q8TB03 whole entry, looked up): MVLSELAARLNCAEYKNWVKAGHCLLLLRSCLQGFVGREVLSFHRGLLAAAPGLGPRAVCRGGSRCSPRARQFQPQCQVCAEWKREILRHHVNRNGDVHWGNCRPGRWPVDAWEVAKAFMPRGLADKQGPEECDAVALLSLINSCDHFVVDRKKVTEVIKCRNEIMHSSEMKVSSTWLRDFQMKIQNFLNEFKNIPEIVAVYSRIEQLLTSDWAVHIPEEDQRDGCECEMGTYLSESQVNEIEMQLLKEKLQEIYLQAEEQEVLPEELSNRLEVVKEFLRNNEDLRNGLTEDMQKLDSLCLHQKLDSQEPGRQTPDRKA
Sequence of UniProt Q9H5X1 (Q9H5X1 whole entry, looked up): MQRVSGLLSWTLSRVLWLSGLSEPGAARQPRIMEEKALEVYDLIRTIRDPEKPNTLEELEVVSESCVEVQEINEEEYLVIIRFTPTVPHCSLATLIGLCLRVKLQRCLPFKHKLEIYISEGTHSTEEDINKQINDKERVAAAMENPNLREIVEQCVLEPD
Sequence of UniProt Q96EP5 (Q96EP5 whole entry, looked up): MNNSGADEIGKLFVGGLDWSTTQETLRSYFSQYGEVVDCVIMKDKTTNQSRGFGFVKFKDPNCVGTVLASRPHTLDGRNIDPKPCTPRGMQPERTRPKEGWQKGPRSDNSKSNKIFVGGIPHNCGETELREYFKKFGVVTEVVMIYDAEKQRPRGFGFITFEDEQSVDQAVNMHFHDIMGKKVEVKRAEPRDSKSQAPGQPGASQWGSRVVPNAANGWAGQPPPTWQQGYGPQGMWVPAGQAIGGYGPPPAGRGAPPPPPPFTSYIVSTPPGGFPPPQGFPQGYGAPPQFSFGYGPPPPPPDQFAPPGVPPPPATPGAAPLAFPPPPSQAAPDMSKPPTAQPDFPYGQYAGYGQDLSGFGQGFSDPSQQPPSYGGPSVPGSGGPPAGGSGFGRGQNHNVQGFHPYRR
Sequence of UniProt O76075 (O76075 whole entry, looked up): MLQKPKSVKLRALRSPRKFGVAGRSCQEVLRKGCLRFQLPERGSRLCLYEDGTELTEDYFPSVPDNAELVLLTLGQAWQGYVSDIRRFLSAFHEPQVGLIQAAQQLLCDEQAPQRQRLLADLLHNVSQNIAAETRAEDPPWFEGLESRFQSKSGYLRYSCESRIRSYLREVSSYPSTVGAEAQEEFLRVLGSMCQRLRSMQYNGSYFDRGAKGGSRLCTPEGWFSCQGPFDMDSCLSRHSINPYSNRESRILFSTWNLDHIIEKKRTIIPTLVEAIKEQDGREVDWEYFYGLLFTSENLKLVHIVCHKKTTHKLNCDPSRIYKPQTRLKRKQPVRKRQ

Compound in the first assay: CC(=O)c1cnc2ccc(-c3cc(Cl)c(O)c(Cl)c3)nc2c1N[C@H]1CC[C@H](CN(C)C)CC1
Kind of assay: log2 fold change, soluble protein after heating vs DMSO (PISA); higher = thermal stabilisation; K562 lysate, 10 uM; active = over 0.2 and 3.5 SD of the protein, either way, in both replicates (recomputed). The essentials:
(§1)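 Thermal stability, expressed as log-two fold change relative to solvent controls, is given from duplicates. Crude K562 extract in PBS pH 7.4 with 1 mM MgCl2, at 1 mg/mL protein, was treated with 10 μM compound for 30 min and heated in aliquots for 3 min across 48°C-58°C. After pooling, adjustment to 0.5% NP-40 at 4°C and centrifugation at 21,000xg for 90 min, supernatant protein was measured by TMTpro 16plex LC-MS/MS with channel sums equalised.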
As for CKAP2 (UniProt Q8WWK9), the log2 fold change was -0.057.

On to CIC (UniProt I3L2J0), for which the log2 fold change is 0.044.

Turning to COTL1 (UniProt Q14019), the log2 fold change is 0.001.

Take CHORDC1 (UniProt Q9UHD1): the log2 fold change is 0.004.

With CXorf38 (UniProt Q8TB03), the log2 fold change is 0.015.

On to DHFR (UniProt P00374), for which the log2 fold change was 0.155.

Regarding CORO1A (UniProt P31146), the log2 fold change is -0.031.

As for CHUK (UniProt O15111), the log2 fold change is 0.04.

Consider DIAPH3 (UniProt Q9NSV4), for which the log2 fold change was 0.093.

As to CIP2A (UniProt Q8TCG1), the log2 fold change is 0.001.

On to CIAO2A (UniProt Q9H5X1), for which the log2 fold change was 0.044.

Compound in a further assay: CC(C)(C)Cn1c(N)nc2ccc(-c3[nH]c(C(C)(C)C)nc3-c3ccc(F)cc3)nc21 [ralimetinib]
The assay is described as above. The essentials: as §1
Regarding DLGAP5 (UniProt Q15398), the log2 fold change is -0.018.

As for DCTN1 (UniProt Q14203), the log2 fold change is 0.013.

With DOCK10 (UniProt Q96BY6), the log2 fold change is -0.001.

Take DFFB (UniProt O76075): the log2 fold change is 0.054.

As for CWC22 (UniProt Q9HCG8), the log2 fold change was 0.007.

As to CHMP4A isoform 2 (UniProt Q9BY43), the log2 fold change is 0.03.

For DDX54 isoform 2 (UniProt Q8TDD1), the log2 fold change is 0.036.

Regarding DLG3 isoform 2 (UniProt Q92796), the log2 fold change was 0.124.

Turning to COG3 (UniProt Q96JB2), the log2 fold change was 0.052.

Regarding CMPK2 (UniProt Q5EBM0), the log2 fold change was -0.012.

CNOT6L (UniProt Q96LI5): the log2 fold change was 0.037.

Regarding CSK (UniProt P41240), the log2 fold change was 0.

In the case of CYP24A1 (UniProt Q07973), the log2 fold change was -0.03.

For DAZAP1 (UniProt Q96EP5), the log2 fold change is -0.124.

In the case of CNIH4 (UniProt Q9P003), the log2 fold change is 0.006.

For DNM2 (UniProt P50570), the log2 fold change is 0.013.

For the target CMIP (UniProt Q8IY22), the log2 fold change was 0.

On to COQ9 (UniProt O75208), for which the log2 fold change was 0.015.

As for CNOT2 (UniProt Q9NZN8), the log2 fold change is 0.016.

Turning to DOCK8 (UniProt Q8NF50), the log2 fold change is 0.03.

Regarding CSNK2B (UniProt P67870), the log2 fold change is 0.003.

Turning to CPT1A (UniProt P50416), the log2 fold change was -0.016.

DNAH10 (UniProt Q8IVF4): the log2 fold change is -0.123.

Consider CKAP2 (UniProt Q8WWK9), for which the log2 fold change was -0.017.

CIC (UniProt I3L2J0): the log2 fold change was 0.055.

On to COTL1 (UniProt Q14019), for which the log2 fold change is -0.025.

In the case of CHORDC1 (UniProt Q9UHD1), the log2 fold change is -0.009.

In the case of CXorf38 (UniProt Q8TB03), the log2 fold change was -0.008.

For the target DHFR (UniProt P00374), the log2 fold change is -0.058.

Turning to CORO1A (UniProt P31146), the log2 fold change is -0.015.

As for CHUK (UniProt O15111), the log2 fold change was 0.063.

Consider DIAPH3 (UniProt Q9NSV4), for which the log2 fold change is 0.086.

Turning to CIP2A (UniProt Q8TCG1), the log2 fold change is 0.052.

With CIAO2A (UniProt Q9H5X1), the log2 fold change was 0.053.

Compound in another assay: CC(C)(O)CC(=O)NCCn1ccc2ncnc(Nc3ccc(Oc4cccc(C(F)(F)F)c4)c(Cl)c3)c21
Described as above. The essentials:
as §1
Turning to DLGAP5 (UniProt Q15398), the log2 fold change was 0.005.

On to DCTN1 (UniProt Q14203), for which the log2 fold change is -0.02.

For DOCK10 (UniProt Q96BY6), the log2 fold change is -0.008.

With DFFB (UniProt O76075), the log2 fold change was -0.068.

Take CWC22 (UniProt Q9HCG8): the log2 fold change is -0.002.

Consider CHMP4A isoform 2 (UniProt Q9BY43), for which the log2 fold change was -0.041.

Consider DDX54 isoform 2 (UniProt Q8TDD1), for which the log2 fold change is 0.023.

With DLG3 isoform 2 (UniProt Q92796), the log2 fold change is 0.042.

As for COG3 (UniProt Q96JB2), the log2 fold change is -0.042.

Regarding CMPK2 (UniProt Q5EBM0), the log2 fold change is 0.012.

CNOT6L (UniProt Q96LI5): the log2 fold change was -0.06.

On to CSK (UniProt P41240), for which the log2 fold change was 0.181.

On to CYP24A1 (UniProt Q07973), for which the log2 fold change was -0.159.

Turning to DAZAP1 (UniProt Q96EP5), the log2 fold change was 0.133.

Regarding CNIH4 (UniProt Q9P003), the log2 fold change is -0.152.

Regarding DNM2 (UniProt P50570), the log2 fold change was 0.013.

As to CMIP (UniProt Q8IY22), the log2 fold change is 0.004.

Take COQ9 (UniProt O75208): the log2 fold change was -0.008.

CNOT2 (UniProt Q9NZN8): the log2 fold change was -0.013.

For DOCK8 (UniProt Q8NF50), the log2 fold change was 0.047.

For the target CSNK2B (UniProt P67870), the log2 fold change is -0.013.

Take CPT1A (UniProt P50416): the log2 fold change was 0.008.

As to DNAH10 (UniProt Q8IVF4), the log2 fold change was -0.112.

Take CKAP2 (UniProt Q8WWK9): the log2 fold change is 0.016.

For CIC (UniProt I3L2J0), the log2 fold change was -0.083.

Regarding COTL1 (UniProt Q14019), the log2 fold change is 0.049.

In the case of CHORDC1 (UniProt Q9UHD1), the log2 fold change was -0.001.

As for CXorf38 (UniProt Q8TB03), the log2 fold change was -0.007.

As to DHFR (UniProt P00374), the log2 fold change is 0.016.

Take CORO1A (UniProt P31146): the log2 fold change is -0.021.

As to CHUK (UniProt O15111), the log2 fold change was 0.071.

DIAPH3 (UniProt Q9NSV4): the log2 fold change is -0.032.

Regarding CIP2A (UniProt Q8TCG1), the log2 fold change was -0.046.

Take CIAO2A (UniProt Q9H5X1): the log2 fold change was -0.034.
